Reference: PubChem BioAssay (NCATS)
Values without a mark were called inactive. Inconclusive results are not listed. Calls of active or inactive are those of the source. Unless noted, calls come from the whole dose curve; as a rule, active = well fitted curve in either direction with a large enough effect (not every such curve was filed as active); inconclusive = small, poorly fitted or top-dose-only effect, or another doubt; inactive = flat fitted curve, though single readings scatter.

Legend:
[1] = molecular target: Lysosomal acid glucosylceramidase (Homo sapiens) (UniProt P04062); test: Glucocerebrosidase-p2 (AID 348; in the data active = potency below about 10 µM; note: potency is the fitted concentration of half-maximal effect); settings: purified GBA, blue fluorogenic substrate, 40 min
Chain of Lysosomal acid glucosylceramidase (Homo sapiens) (P04062 whole entry, looked up): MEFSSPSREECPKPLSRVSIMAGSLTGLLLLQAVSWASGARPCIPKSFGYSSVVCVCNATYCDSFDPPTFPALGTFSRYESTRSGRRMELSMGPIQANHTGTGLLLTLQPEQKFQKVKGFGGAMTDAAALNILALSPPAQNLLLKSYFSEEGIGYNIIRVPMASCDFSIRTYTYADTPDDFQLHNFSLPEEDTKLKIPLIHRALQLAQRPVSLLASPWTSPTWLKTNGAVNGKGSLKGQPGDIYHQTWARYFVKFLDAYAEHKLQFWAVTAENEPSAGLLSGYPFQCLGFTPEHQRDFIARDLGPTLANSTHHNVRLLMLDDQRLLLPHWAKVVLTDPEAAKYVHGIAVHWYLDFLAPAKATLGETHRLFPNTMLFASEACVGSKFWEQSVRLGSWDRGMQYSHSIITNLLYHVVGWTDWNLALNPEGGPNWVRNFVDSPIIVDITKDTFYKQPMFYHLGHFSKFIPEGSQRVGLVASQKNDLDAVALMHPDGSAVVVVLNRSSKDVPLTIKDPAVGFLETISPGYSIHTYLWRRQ
Summary of the method: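 Compounds titrated from 0.6 nM upwards against 0.2 nM enzyme in pH 5.9 citric acid/KH2PO4, taurocholate, tween-20; blue fluorogenic substrate 80 uM, 40 min room temperature, stopped and read Ex 365/Em 440 for AC50.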

[2] = AP1 Signaling Pathway (AID 357); settings: ME-180 AP-1-bla reporter, EGF-induced, beta-lactamase ratio, 5 h; at 7.69 µM (top of the series) unless noted;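 note: ME-180 reporter cells stimulated with EGF at its EC50 level; % is set by controls: 0 for no effect and ±100 for the full control effect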
Summary of the method: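 Cells are seeded overnight, exposed to compound titrations and an EC50 level of EGF for 5 hours at 37 °C, then loaded with CCF4 dye for 2.5 hours. Beta-lactamase activity under the AP-1 element is read as a blue/green ratio.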

[3] = molecular target: Cytochrome P450 1A2 (Homo sapiens) (UniProt P05177); test: p450-cyp1a2 (AID 410; calls by dose curve; note: potency is the fitted concentration of half-maximal effect;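 for activity change, negative = inhibition: -100% = full effect of reference inhibitor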); settings: recombinant CYP1A2, luciferin-ME demethylation, luminescence; series mostly up to 11.4 µM
Chain of Cytochrome P450 1A2 (Homo sapiens) (P05177 whole entry, looked up): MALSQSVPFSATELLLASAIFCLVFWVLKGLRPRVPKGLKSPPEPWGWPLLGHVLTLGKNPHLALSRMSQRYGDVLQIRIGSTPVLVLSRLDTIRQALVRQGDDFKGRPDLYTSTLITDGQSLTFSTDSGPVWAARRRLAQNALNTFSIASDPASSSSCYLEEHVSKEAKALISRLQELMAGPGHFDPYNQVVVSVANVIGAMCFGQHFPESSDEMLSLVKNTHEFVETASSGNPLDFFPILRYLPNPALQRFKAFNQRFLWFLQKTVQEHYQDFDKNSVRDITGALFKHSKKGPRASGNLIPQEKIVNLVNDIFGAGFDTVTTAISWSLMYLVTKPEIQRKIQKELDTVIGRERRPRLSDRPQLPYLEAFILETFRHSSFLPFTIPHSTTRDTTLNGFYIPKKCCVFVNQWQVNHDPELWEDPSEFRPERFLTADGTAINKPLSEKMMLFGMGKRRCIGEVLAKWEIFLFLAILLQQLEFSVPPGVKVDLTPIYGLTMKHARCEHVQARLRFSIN
Summary of the method: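 20nM CYP1A2 with 100uM Luciferin-ME (at Km) in 100mM KPO4; compound preincubated 10 min, NADPH regeneration added, 60 min at room temperature. Luciferin quantified by luminescence after detection reagent; normalized to 57 uM furafylline.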

[4] = NFAT Signaling Pathway (AID 444); settings: Jurkat NFAT-bla M1, carbachol, beta-lactamase ratio, 5 h; at 7.69 µM (top of the series) unless noted;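 note: carbachol stimulus at about its EC50 of 1 µM final; % is set by controls: 0 for no effect and ±100 for the full control effect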
Summary of the method: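 Read-out: CCF4 FRET ratio (460 nm/530 nm) after 1 h RT dye loading, used for %activity and AC50 from titration series. Cells: Jurkat NFAT-β-lactamase/M1 line, treated with compound plus 1 uM carbachol for 5 h, 37 °C.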

[5] = Stat Signaling Pathway (AID 446); settings: ME-180 SIE beta-lactamase reporter, IL-6 stimulated, 5 h; at 7.69 µM (top of the series) unless noted;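 note: ME-180 cervical cancer cells given 40 pM IL-6 alongside compound; SIE-controlled beta-lactamase reporter measured as 460/530 nm FRET emission ratio; % is set by controls: 0 for no effect and ±100 for the full control effect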
Summary of the method: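 Screening format detects activators and inhibitors alike: ME-180 SIE-bla cells stimulated at 40 pM IL-6 for 5 hrs with compound, then dual-emission beta-lactamase read at 405 nm excitation.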

[6] = molecular target: Glucocorticoid receptor (Homo sapiens) (UniProt P04150); test: GR-GFP Redistribution (AID 450;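 active = compounds whose dose series gives a full or clear partial fitted curve of increased nuclear translocation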; note: potency is the fitted concentration of half-maximal effect); settings: U2OS GR-GFP nuclear translocation, laser cytometry, 2 h
Chain of Glucocorticoid receptor (Homo sapiens) (P04150 whole entry, looked up, the tested form may be a part): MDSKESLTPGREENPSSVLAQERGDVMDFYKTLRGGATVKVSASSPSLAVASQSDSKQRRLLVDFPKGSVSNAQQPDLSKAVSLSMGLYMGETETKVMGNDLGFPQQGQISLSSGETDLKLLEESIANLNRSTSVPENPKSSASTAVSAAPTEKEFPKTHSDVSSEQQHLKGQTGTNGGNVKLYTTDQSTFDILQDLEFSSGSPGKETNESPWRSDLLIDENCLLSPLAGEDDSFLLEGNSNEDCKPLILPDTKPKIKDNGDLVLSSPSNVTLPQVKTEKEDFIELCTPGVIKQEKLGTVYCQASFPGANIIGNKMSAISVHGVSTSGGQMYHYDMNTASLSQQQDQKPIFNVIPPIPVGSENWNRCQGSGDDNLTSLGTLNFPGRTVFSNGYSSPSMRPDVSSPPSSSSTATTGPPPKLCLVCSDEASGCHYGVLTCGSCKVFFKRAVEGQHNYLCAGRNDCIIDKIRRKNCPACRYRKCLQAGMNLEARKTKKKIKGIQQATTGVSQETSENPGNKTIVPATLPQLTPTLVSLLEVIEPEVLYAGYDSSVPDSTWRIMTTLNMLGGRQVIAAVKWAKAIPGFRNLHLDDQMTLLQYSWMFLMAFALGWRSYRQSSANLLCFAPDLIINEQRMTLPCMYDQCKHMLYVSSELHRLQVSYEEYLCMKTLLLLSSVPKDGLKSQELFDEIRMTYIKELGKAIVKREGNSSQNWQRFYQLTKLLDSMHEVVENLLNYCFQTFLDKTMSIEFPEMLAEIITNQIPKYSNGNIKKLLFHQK

[7] = molecular target: Glucocorticoid receptor (Homo sapiens) (UniProt P04150); test: GR-EFC Redistribution (AID 451; calls by dose curve; note: potency is the fitted concentration of half-maximal effect); settings: CHO-K1 GR-EFC translocation, beta-gal luminescence, 2 h
Summary of the method: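 Translocation of GR-ED fusion to nuclear EA restores b-gal, read by luminescence after 1 h room-temperature detection. Engineered CHO-K1 biosensor cells, 1,000/well, exposed 2 h at 37 C to titrations up to 46 uM final.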

[8] = molecular target: Mitogen-activated protein kinase 10 (Mus musculus) (UniProt Q61831); test: JNK3 AlphaScreen Assay (AID 530); settings: JNK3 lysate, c-Jun phosphorylation; series mostly up to 11.4 µM;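 note: kinase came from lysate of stimulated human HepG2 cells; signal reports phosphorylation of biotinylated GST-cJun 1-79 at Ser73 with 10 µM ATP; % is set by controls: 0 for no effect and ±100 for the full control effect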
Summary of the method: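 Compound titrations were preincubated 15 minutes at room temperature with substrate, antibody and pre-activated JNK3-containing HepG2 lysate. Reactions were started with 10 uM ATP and stopped with EDTA-containing bead buffer for AlphaScreen detection.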

[9] = molecular target: 3',5'-cyclic-AMP phosphodiesterase 4B (Homo sapiens) (UniProt Q07343); test: qHTS Assay for Inhibitors of PDE-IV (AID 607; active = well fitted activation curve with a large enough effect in the main read-out, with a control signal flat, not every such curve was filed as active; note: % of control where 0% means no effect); settings: HEK293 ACTOne CNG channel cells, membrane potential fluorescence; series mostly up to 22.9 µM
Chain of 3',5'-cyclic-AMP phosphodiesterase 4B (Homo sapiens) (Q07343 whole entry, looked up): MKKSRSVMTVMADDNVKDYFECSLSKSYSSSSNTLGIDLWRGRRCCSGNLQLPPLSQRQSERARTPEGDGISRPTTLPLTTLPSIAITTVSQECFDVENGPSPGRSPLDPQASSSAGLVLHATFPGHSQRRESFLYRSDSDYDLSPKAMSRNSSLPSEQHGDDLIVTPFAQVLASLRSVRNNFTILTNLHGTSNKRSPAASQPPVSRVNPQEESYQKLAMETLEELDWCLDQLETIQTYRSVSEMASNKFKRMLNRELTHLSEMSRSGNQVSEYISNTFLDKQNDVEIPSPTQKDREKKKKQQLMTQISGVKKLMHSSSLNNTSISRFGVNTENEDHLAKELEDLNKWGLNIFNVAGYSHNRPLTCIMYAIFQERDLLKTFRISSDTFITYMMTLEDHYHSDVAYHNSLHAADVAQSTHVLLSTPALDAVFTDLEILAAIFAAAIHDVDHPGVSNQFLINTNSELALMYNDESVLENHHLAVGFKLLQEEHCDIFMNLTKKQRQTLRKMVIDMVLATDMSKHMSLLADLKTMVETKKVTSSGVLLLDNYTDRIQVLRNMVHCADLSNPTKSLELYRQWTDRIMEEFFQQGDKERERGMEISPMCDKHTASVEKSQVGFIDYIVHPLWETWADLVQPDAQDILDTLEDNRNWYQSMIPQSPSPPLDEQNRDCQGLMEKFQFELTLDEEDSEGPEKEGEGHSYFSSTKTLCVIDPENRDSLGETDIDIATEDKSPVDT
Summary of the method: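 The readout is membrane depolarisation from a cAMP-sensing CNG channel, detected with a potential dye at ex 535/em 590. Cells were HEK293-derived (endogenous PDE-IV) at 1000 cells/well, titrated up to 22.9 uM final.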

[10] = molecular target: Cytochrome P450 3A4 (Homo sapiens) (UniProt P08684); test: qHTS Assay for Activators of Cytochrome P450 3A4 (AID 885; active = well fitted curve in the direction sought with a large enough effect; an effect the other way counts as inactive or inconclusive; note: nearly all actives have a fitted effect of over 65% in size); settings: recombinant CYP3A4, Luciferin-PPXE luminescence, 60 min; series mostly up to 11.4 µM
Chain of Cytochrome P450 3A4 (Homo sapiens) (P08684 whole entry, looked up): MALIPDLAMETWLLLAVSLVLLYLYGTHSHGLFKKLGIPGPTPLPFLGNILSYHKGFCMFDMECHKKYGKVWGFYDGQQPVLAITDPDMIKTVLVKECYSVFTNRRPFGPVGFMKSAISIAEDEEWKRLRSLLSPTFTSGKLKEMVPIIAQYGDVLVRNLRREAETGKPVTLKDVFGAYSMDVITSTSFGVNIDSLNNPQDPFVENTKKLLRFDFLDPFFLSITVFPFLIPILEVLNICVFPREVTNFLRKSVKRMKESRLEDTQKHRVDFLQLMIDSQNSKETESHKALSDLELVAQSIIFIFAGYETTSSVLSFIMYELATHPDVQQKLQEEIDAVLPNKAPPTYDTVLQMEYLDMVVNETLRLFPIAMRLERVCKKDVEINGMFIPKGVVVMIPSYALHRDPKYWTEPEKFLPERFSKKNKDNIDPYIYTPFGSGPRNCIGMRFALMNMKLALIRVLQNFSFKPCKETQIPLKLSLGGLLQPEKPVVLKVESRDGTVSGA
Summary of the method: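 Steps: enzyme/substrate mix dispensed; compound added, 10 min RT; NADPH regeneration solution added, 60 min RT; luciferin detection buffer stops reaction; 20 min later luminescence measured.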

[11] = molecular target: Cytochrome P450 2D6 (Homo sapiens) (UniProt P10635); test: qHTS Assay for Inhibitors and Substrates of Cytochrome P450 2D6 (AID 891; active = well fitted curve in the direction sought with a large enough effect; an effect the other way counts as inactive or inconclusive; note: nearly all actives have a fitted effect of over 60% in size; note: potency is the fitted concentration of half-maximal effect); settings: recombinant CYP2D6, luciferin-ME EGE luminescence; series mostly up to 11.4 µM
Chain of Cytochrome P450 2D6 (Homo sapiens) (P10635 whole entry, looked up): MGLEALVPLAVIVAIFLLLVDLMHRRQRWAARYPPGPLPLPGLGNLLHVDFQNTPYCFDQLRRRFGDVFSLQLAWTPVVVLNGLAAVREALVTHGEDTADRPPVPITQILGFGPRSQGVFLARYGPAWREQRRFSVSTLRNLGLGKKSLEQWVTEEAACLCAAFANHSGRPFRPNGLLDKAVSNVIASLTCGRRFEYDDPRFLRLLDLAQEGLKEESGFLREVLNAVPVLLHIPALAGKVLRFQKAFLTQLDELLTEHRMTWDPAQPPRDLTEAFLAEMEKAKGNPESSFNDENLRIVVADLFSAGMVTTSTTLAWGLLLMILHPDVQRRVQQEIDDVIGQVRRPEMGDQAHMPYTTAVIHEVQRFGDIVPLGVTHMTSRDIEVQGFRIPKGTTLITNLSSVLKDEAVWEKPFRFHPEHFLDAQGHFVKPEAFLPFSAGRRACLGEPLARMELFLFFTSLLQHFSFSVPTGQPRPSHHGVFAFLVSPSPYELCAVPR
Summary of the method: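 Human CYP2D6 (5 nM) with 30 uM Luciferin-ME EGE (at Km) in 100 mM KPO4, compound preincubated 10 min, then NADPH regeneration system for 60 min at room temperature. Luciferin read by luminescence; normalized to 1.43 uM quinidine.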

[12] = molecular target: Cytochrome P450 2C19 (Homo sapiens) (UniProt P33261); test: qHTS Assay for Inhibitors and Substrates of Cytochrome P450 2C19 (AID 899; active = well fitted curve in the direction sought with a large enough effect; an effect the other way counts as inactive or inconclusive; note: potency is the fitted concentration of half-maximal effect; nearly all actives have a fitted effect of over 60% in size); settings: recombinant CYP2C19, luciferin-H EGE luminescence; series mostly up to 11.4 µM
Chain of Cytochrome P450 2C19 (Homo sapiens) (P33261 whole entry, looked up): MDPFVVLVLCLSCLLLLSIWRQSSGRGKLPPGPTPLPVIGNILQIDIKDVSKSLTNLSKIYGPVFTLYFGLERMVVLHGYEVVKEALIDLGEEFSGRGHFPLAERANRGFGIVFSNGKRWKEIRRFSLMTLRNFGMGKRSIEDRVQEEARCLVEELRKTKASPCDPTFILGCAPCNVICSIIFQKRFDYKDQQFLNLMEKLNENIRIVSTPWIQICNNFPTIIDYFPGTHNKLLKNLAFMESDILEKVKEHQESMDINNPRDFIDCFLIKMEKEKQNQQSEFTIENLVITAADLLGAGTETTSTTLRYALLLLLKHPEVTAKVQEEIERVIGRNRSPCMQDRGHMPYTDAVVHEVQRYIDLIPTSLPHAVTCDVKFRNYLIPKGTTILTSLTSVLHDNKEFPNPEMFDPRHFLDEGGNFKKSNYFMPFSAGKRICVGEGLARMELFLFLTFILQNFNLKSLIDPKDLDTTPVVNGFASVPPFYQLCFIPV
Summary of the method: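 5nM enzyme + 10uM Luciferin-H EGE (=KM), 50mM KPO4; cpd pin-transferred, 10 min 37C; NADPH regen, 60 min 37C; stopped w/ luciferin detection reagent, 20 min; luminescence. Normalized to 57uM ketoconazole (AC100).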

SMILES	Potency [1]	activity change, negative = inhibition [2] [%]	Potency [3]	activity change, negative = inhibition [4] [%]	activity, negative = inhibition [5] [%]	Potency [6]	Potency [7]	Potency [8]	Potency [9]	Potency [10]	activity change, negative = inhibition [3]	Potency [11]	Potency [12]
Cn1c(=O)c2[nH]c(CCS)nc2n(C)c1=O	> 11.4 µM	3.25	inactive	-18	3.06	> 46 µM	> 9.22 µM	inactive	inactive	inactive			
CN1CCN(Cc2nc3cccc4c3c([n+]2[O-])-c2ccccc2-4)CC1	> 11.4 µM	-4.75	1.26 µM (active)	9.77	6.12	> 46 µM	> 9.22 µM	inactive	inactive	inactive			
O=C1C2=C(Nc3cc([N+](=O)[O-])ccc3N2)O[C@@H]1c1c[nH]c2ccc(COc3ccccc3)cc12	> 11.4 µM	-21.7	2.51 µM (active)	6.34	0.333	> 46 µM	> 9.22 µM	inactive	inactive	inactive			
CC(C)(C)CC(C)(C)c1ccc(O)c(C[N+](C)(C)[O-])c1	> 11.4 µM	0.484		17.3	0.425	> 46 µM	> 9.22 µM	inactive	inactive	inactive	-17.9% [at 2.29 µM]		
c1ccc(CSc2nnc3c4ccccc4c4ccccc4c3n2)cc1	> 11.4 µM	6.19	0.2 µM (active)	-12.6	1.88	> 46 µM	> 9.22 µM	inactive	inactive	inactive			
Cc1ccc(N=Nc2ccc(N)cc2C)c(S(N)(=O)=O)c1	> 11.4 µM	2.62	0.501 µM (active)	15.6	-6.29	> 46 µM	> 9.22 µM	inactive	inactive	inactive			
Nc1n[nH]c2ccccc12	> 11.4 µM	-6.63		3.29	-1.94	> 46 µM	> 9.22 µM	inactive	inactive	inactive	-9.1% [at 2.29 µM]		
Cn1c(=O)c2[nH]c(CCCc3ccc([N+](=O)[O-])cc3)nc2n(C)c1=O	> 11.4 µM	1.15	inactive	-1.84	6	> 46 µM	> 9.22 µM	inactive	inactive	inactive			
CC1=NN(C(=O)c2ccncc2)C(=O)[C@@H]1N=Nc1ccc2ccccc2c1	> 11.4 µM	-15.6	0.158 µM (active)	11.9	-4.73	> 46 µM	> 9.22 µM	inactive	inactive	inactive			
NS(=O)(=O)c1ccc(N=Nc2nc3[nH]c(=O)[nH]c(=O)c3[nH]2)cc1	8.51 µM (active)	-5.25	inactive	13.6	21.2	> 46 µM	> 9.22 µM	inactive	inactive	inactive			
C[C@@H]1Oc2ccc(C(=O)C[C@@H](C(=O)O)c3ccc4c(c3)OCO4)cc2O1	> 11.4 µM	1.87	0.794 µM (active)	-10.8	-5.57	> 46 µM	> 9.22 µM	inactive	inactive	inactive			
CC1(CC(=O)O)O[C@H]2CCCCC[C@H]2O1 (some centres undefined) (tested in a mixture with another compound)	> 11.4 µM	8.96	inactive	-4.93	5.55	> 46 µM	> 9.22 µM	inactive	inactive	inactive			
COc1ncc2nc(-c3ccc(Cl)cc3)c(=O)n(C[C@H]3CCCO3)c2n1	> 11.4 µM	-1.85	0.501 µM (active)	-7.47	-9.41	> 9.22 µM	> 46 µM	inactive	inactive	inactive			
Br/C(=N\Nc1nn[nH]n1)c1ccncc1	> 11.4 µM	9.43	inactive	24.2	1.9	> 46 µM	> 9.22 µM	inactive	inactive	inactive		inactive	
Cc1nc2cnc(Oc3cccc(Cl)c3)nc2n(C[C@H]2CCCO2)c1=O	> 11.4 µM	-15.8	7.94 µM (active)	-3.55	-6.17	> 9.22 µM	> 46 µM	inactive	inactive	inactive			
c1nc(NCCc2cnc[nH]2)c2[nH]cnc2n1	> 11.4 µM	3.43	5.01 µM (active)	6.94	0.609	> 46 µM	> 9.22 µM	inactive	inactive	inactive			
COc1ncc2nc(-c3cc(F)cc(F)c3)c(=O)n(C[C@H]3CCCO3)c2n1	> 11.4 µM	-0.553	3.16 µM (active)	-10.9	-4.03	> 9.22 µM	> 46 µM	inactive	inactive	inactive			
CN(C)C[C@H]1CCC[C@@H](CN(C)C)C1=O	> 11.4 µM	5.24	inactive	-4.78	3.25	> 46 µM	> 9.22 µM	inactive	inactive	inactive			
C[C@@]12CCC(=O)C=C1CC[C@H]1[C@@H]2[C@@H](O)C[C@]2(C)[C@@H]1CC[C@@]2(O)C(=O)COC(=O)C1CCCC1	> 11.4 µM	-7.32	inactive	4.12	-0.238	0.0333 µM (active)	0.61 µM (active)	inactive	inactive	inactive			
Nc1nc(Cc2ccccc2)nc(Cc2ccccc2)c1-c1ccccc1	> 11.4 µM	-20.1	1 µM (active)	11.3	-7.29	> 46 µM	> 9.22 µM	inactive	inactive	inactive			
COc1cc2c3cc1Oc1c(OC)c(OC)cc4c1[C@@H](Cc1ccc(O)c(c1)Oc1ccc(cc1)C[C@@H]3N(C)CC2)CN(C)C4	> 11.4 µM	-11.4	inactive	-11.8	-1.76	> 46 µM	> 9.22 µM	inactive	inactive	inactive			
c1ccc(C2=NN[C@@H]3c4ccccc4-c4ccccc4N3C2)cc1	> 11.4 µM	-18.5	0.2 µM (active)	-9.73	-6.54	> 46 µM	> 9.22 µM	inactive	inactive	inactive			
COc1cccc2[nH]c(-c3ccccn3)nc12	> 11.4 µM	-2.26	0.794 µM (active)	1.67	4.98	> 46 µM	> 9.22 µM	inactive	inactive	inactive			
NC(N)=N/N=C(/c1ccccc1)c1ccc(O)cc1O	> 11.4 µM	-6.42	3.16 µM (active)	5.67	6.43	> 46 µM	> 9.22 µM	inactive	inactive	inactive		1.26 µM (active)	
CC(C)(C)CC(C)(C)c1cc(O)c(O)c(CN2CCCCC2)c1	> 11.4 µM	0.737	inactive	-28.7	3.86	> 46 µM	> 9.22 µM	inactive	inactive	inactive			
C[C@@H]1CCCN(CP(=O)(c2ccccc2)c2ccccc2)C1	> 11.4 µM	2.85	inactive	-1.11	0.378	> 46 µM	> 9.22 µM	inactive	inactive	inactive			
Cn1c(=O)c2[nH]c(SCCN3CCOCC3)nc2n(C)c1=S	> 11.4 µM	0.183	0.631 µM (active)	15.6	1.45	> 46 µM	> 9.22 µM	inactive	inactive	inactive			
C[C@H](C(=O)c1ccccc1)[C@@H](c1ccccc1)N1CCOCC1	> 11.4 µM	-4.08	inactive	5.21	8.2	> 46 µM	> 9.22 µM	inactive	inactive	inactive			1.58 µM (active)
C(/C=C\c1ccccc1)=Nc1ccc2c(c1)Cc1ccccc1-2	> 11.4 µM	-2.87	0.398 µM (active)	-3.9	7.01	> 46 µM	> 9.22 µM	inactive	inactive	inactive			3.98 µM (active)
